Measurements from the supplement of paper PMC8253809.
“And” between values parts separate entries of the source, which are not always exact repeats. Identical values can stand only once.

Assays:
Assay in all cases: growth inhibition (% activity, log2 RLU normalised to DMSO / staurosporine); higher = more growth inhibition
Details in all cases: 33 µM
DIPGX29 = system: DIPGX29 (H3.3 K27M diffuse intrinsic pontine glioma line)
How it was run: (§1)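 For each approved drug, the growth-inhibition value is the replicate median of per-plate normalised CellTiter-Glo data. Luminescence was log2-transformed and expressed as % activity between solvent and positive control wells. Drugs were applied in triplicate at a single final concentration of about 33 μM for 7 days at 37 °C, 5% CO2 to pHGG cell lines and H9-derived neural stem cells.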

DIPGX37 = system: DIPGX37 (H3.3 K27M diffuse intrinsic pontine glioma line)
How it was run: as §1

DIPGX7 = system: DIPGX7 (H3.3 K27M diffuse intrinsic pontine glioma line)
How it was run: as §1

DIPGX9 = system: DIPGX9 (diffuse intrinsic pontine glioma line)
How it was run: as §1

HGGX39 = system: HGGX39 (paediatric high-grade glioma line)
How it was run: as §1

HGGX6 = system: HGGX6 (H3.3 G34R paediatric high-grade glioma line)
How it was run: as §1

HNSC = system: HNSC
How it was run: as §1

SUDIPGIV = system: SUDIPGIV (diffuse intrinsic pontine glioma line)
How it was run: as §1

SUDIPGVI = system: SUDIPGVI (diffuse intrinsic pontine glioma line)
How it was run: as §1

SUDIPGXIII = system: SUDIPGXIII (diffuse intrinsic pontine glioma line)
How it was run: as §1

| Compound | growth inhibition (DIPGX29) | growth inhibition (DIPGX37) | growth inhibition (DIPGX7) | growth inhibition (DIPGX9) | growth inhibition (HGGX39) | growth inhibition (HGGX6) | growth inhibition (HNSC) | growth inhibition (SUDIPGIV) | growth inhibition (SUDIPGVI) | growth inhibition (SUDIPGXIII) |
| --- | --- | --- | --- | --- | --- | --- | --- | --- | --- | --- |
| CCOc1ccc2nc3cc(N)ccc3c(N)c2c1 | -0.121% | 2.61% | 2.68% | 3.22% | -1.26% | 1.77% | 2.09% | 1.88% | -0.000958% | 1.33% |
| CCCC(=O)[O-].[Na+] | -1.17% | -2.44% | -0.966% | 0.792% | 0.723% | 0.649% | -2.84% | -1.12% | 0.269% | 0.879% |
| N=C(N)NCCC[C@H](N)C(=O)O | -2.37% | 0.109% | 0.302% | -2.03% | -0.487% | -4.08% | 2.28% | -1.68% | -2% | -0.232% |
| OCCN1C[C@H](O)[C@@H](O)[C@H](O)[C@H]1CO | 2.17% | 1.74% | 3.33% | 2.76% | 4.58% | 1.44% | 6.31% | 2.25% | 4.59% | 1.39% |
| Nc1nc(=O)n([C@@H]2CS[C@H](CO)O2)cc1F | 0.68% | 3.05% | 1.33% | 1.75% | 1.6% | 0.276% | 0.206% | -0.429% | 2.25% | -2.25% |
| CC(=O)N1CCN(c2ccc(OCC3COC(Cn4ccnc4)(c4ccc(Cl)cc4Cl)O3)cc2)CC1 (stereo not given) | 5.63% | 1.48% | 11.2% | 4.81% | 13.3% | 9.98% | 7.8% | 13.7% | 7% | 12% |
| O=P(O)(O)C(Cl)(Cl)P(=O)(O)O | 0.766% | -0.716% | 0.292% | 1.96% | 2.08% | -0.402% | 0.239% | 0.894% | 2.08% | -0.0137% |
| COc1cc2nc(N3CCN(C(=O)c4ccco4)CC3)nc(N)c2cc1OC | 7.72% | -2.22% | 1.17% | 3.48% | -0.781% | 18.9% | -0.602% | -3.54% | -4.38% | -1.72% |
| CN1CCN(C2=Nc3ccccc3Oc3ccc(Cl)cc32)CC1 | -0.96% | 1.38% | -0.128% | 1.22% | 6.27% | -0.859% | 1.57% | 4.37% | -2.03% | 0.859% |
| CC(C)NCC(O)c1cc(O)cc(O)c1 (stereo not given) | -0.101% | 1.67% | 1.75% | 1.82% | 2.87% | -1.68% | 27.3% | 2.27% | -0.181% | -0.215% |
| CCN(CC)CCOC(=O)C1(C2CCCCC2)CCCCC1 | -1.15% | -1.5% | -1.55% | -2.17% | -2.47% | -0.591% | -1.91% | -0.751% | -0.615% | 0.956% |
| CCN(Cc1ccncc1)C(=O)C(CO)c1ccccc1 (stereo not given) | -2.54% | -1.96% | -1.34% | -0.78% | -1.19% | 0.149% | -4.87% | -1.01% | -0.507% | -1.24% |
| CNCC[C@@H](Oc1ccccc1C)c1ccccc1 | 1.02% | 2.33% | 2.36% | 0.537% | 2.58% | -1.18% | 8.5% | 3.36% | 4.57% | 1.41% |
| NC(=O)c1cnccn1 | -1.43% | 0.819% | -1.41% | -0.339% | -2.81% | 1.4% | -0.255% | -2.49% | 0.0834% | 1% |
| c1ccc2c(c1)CCCC2C1=NCCN1 (stereo not given) | 1.99% | 2.84% | 1.62% | 2.1% | 2.48% | 2.7% | 8.78% | 3.45% | 2.93% | 0.717% |
| COc1cc2/c(=N/c3ccc(Br)cc3F)nc[nH]c2cc1OCC1CCN(C)CC1 | 11.5% | 2.67% | 4.34% | 7.45% | 11.1% | 10.7% | 9.55% | -1.09% | -4.91% | 0.39% |
| CCCCCCCCCCOc1cc2c(O)c(C(=O)OCC)cnc2cc1OCC | -0.3% | -1.31% | 1.61% | -0.589% | 1.16% | -2.39% | 8.91% | 1.52% | -8.46% | -1.19% |
| O=S(=O)(O)CCS | -1.06% | 0.485% | -0.101% | 0.715% | -0.445% | -1.07% | 0.589% | -0.0759% | 1.78% | -0.97% |
| N[C@@H]1CONC1=O | 1.31% | -0.333% | 0.738% | 1.4% | 0.732% | 0.485% | -0.391% | -1.17% | 1.19% | 1.03% |
| COc1cc([C@@H]2c3cc4c(cc3[C@@H](O[C@@H]3O[C@@H]5CO[C@@H](C)O[C@H]5[C@H](O)[C@H]3O)[C@H]3COC(=O)[C@H]23)OCO4)cc(OC)c1O | 12.6% | 4.92% | 8.84% | 24.1% | 10.5% | 9.51% | 61.4% | 38.2% | 3.89% | 5.92% |

| Compound | growth inhibition (DIPGX29) | growth inhibition (DIPGX37) | growth inhibition (DIPGX7) | growth inhibition (DIPGX9) | growth inhibition (HGGX39) | growth inhibition (HGGX6) | growth inhibition (HNSC) | growth inhibition (SUDIPGIV) | growth inhibition (SUDIPGVI) | growth inhibition (SUDIPGXIII) |
| --- | --- | --- | --- | --- | --- | --- | --- | --- | --- | --- |
| C#CCC(Cc1cnc2nc(N)nc(N)c2n1)c1ccc(C(=O)N[C@@H](CCC(=O)O)C(=O)O)cc1 (stereo not given in full) | 10.7% | 6.3% | 25% | 9.98% | 22.8% | 24% | 56.1% | 16.5% | 17.6% | 13% |
| CC(C)(Oc1ccc(CCNC(=O)c2ccc(Cl)cc2)cc1)C(=O)O | 1.81% | 2.31% | 1.05% | 0.682% | 1.23% | 1.74% | 1.59% | 0.843% | 2.49% | -16.6% |
| NCCCCCC(=O)O | 0.867% | 2.56% | 2.76% | 1.09% | 2.5% | 4.7% | 0.436% | 1.23% | 0.903% | -1.64% |
| CCCC(=O)Nc1ccc(OCC(O)CNC(C)C)c(C(C)=O)c1 (stereo not given) | -1.23% | -0.501% | -1.01% | -0.6% | -0.175% | 0.315% | -4.5% | -0.848% | -2.3% | -1.79% |
| CC(C)c1nc(CN(C)C(=O)N[C@H](C(=O)N[C@@H](Cc2ccccc2)C[C@H](O)[C@H](Cc2ccccc2)NC(=O)OCc2cncs2)C(C)C)cs1 | 1.73% | 2.67% | 2.88% | 1.93% | 5.32% | 2.08% | 5.1% | -1.31% | -0.349% | -0.136% |
| CC[C@H](C)C(=O)O[C@H]1C[C@@H](C)C=C2C=C[C@H](C)[C@H](CC[C@@H]3C[C@@H](O)CC(=O)O3)[C@H]21 | 6.68% | -1.93% | 8.58% | 5.72% | 16.2% | 10.8% | 51.5% | 18.1% | -6.1% | -0.657% |
| Nc1cccc2c1CN(C1CCC(=O)NC1=O)C2=O (stereo not given) | 0.182% | 0.237% | 4.3% | 2.15% | 4.65% | 4.94% | 4.5% | 1.6% | 2.41% | -0.527% |
| C=CC[C@@H]1/C=C(\C)C[C@H](C)C[C@H](OC)[C@H]2O[C@@](O)(C(=O)C(=O)N3CCCC[C@H]3C(=O)O[C@H](/C(C)=C/[C@@H]3CC[C@@H](O)[C@H](OC)C3)[C@H](C)[C@@H](O)CC1=O)[C@H](C)C[C@@H]2OC | 1.19% | -1.52% | 3.82% | 4.63% | 9.14% | 3.03% | 6.43% | 4.72% | 5.58% | 2.59% |
| CCN(CCCc1ccccc1)CCCc1ccccc1 | 2.04% | 0.545% | 5.69% | 0.438% | 7.1% | 5.46% | 4.87% | 0.248% | -1.23% | -0.1% |
| CC(C(=O)O)c1cccc(C(=O)c2ccccc2)c1 (stereo not given) | -0.509% | -1.31% | -0.656% | -0.0225% | 1.05% | 0.639% | 0.455% | -5.26% | 1.35% | -0.582% |
| Nc1nc(NC2CC2)c2ncn([C@H]3C=C[C@@H](CO)C3)c2n1 | 1.7% | 3.27% | 1.17% | 1.56% | 3.46% | 3.46% | 0.755% | 2.42% | 3.29% | 0.173% |
| CCc1oc2ccccc2c1C(=O)c1cc(Br)c(O)c(Br)c1 | -0.0876% | 0.798% | -0.0754% | -1.64% | -0.416% | 0.0697% | -1.55% | -0.229% | 0.671% | 2.79% |
| CC1Cc2ccccc2N1NC(=O)c1ccc(Cl)c(S(N)(=O)=O)c1 (stereo not given) | -2.32% | 0.265% | -1.54% | -0.538% | 0.759% | 0.259% | -4.15% | -2.59% | -1.16% | -1.46% |
| CN1[C@@H]2CC[C@H]1CC(OC(=O)c1c[nH]c3ccccc13)C2 (stereo not given in full) | 4.79% | 5.76% | 6.41% | 23.4% | 7.53% | 1.59% | 58.8% | 9.21% | 1.15% | 0.619% |
| Nc1nc2[nH]cnc2c(=S)[nH]1 | 23.3% | 12.5% | 5.75% | 17.2% | 25% | 18.7% | 63.7% | 42.5% | -1.02% | 2.55% |
| Cc1c(C(=O)NN2CCCCC2)nn(-c2ccc(Cl)cc2Cl)c1-c1ccc(Cl)cc1 | -2.71% | -0.227% | 1.25% | -0.743% | -1.14% | -2.08% | 11.7% | -1.46% | -7.47% | 3.18% |
| CC(C(=O)O)c1cccc(Oc2ccccc2)c1 (stereo not given) | 1.86% and -0.732% | 4.27% and 0.295% | 0.905% and -1.45% | 0.241% and -0.0623% | 1.32% and -0.621% | 2.03% and -0.313% | 0.908% and -1.16% | -2.87% and -3.43% | 3.45% and 0.152% | 0.892% and 1.49% |
| Cc1cc2c(s1)Nc1ccccc1N=C2N1CCN(C)CC1 | 1.66% | 3.63% | 1.48% | 2.04% | 4.5% | 0.504% | 3.31% | 3.12% | 3.75% | -0.29% |
| OCCOCCN1CCN(C(c2ccccc2)c2ccc(Cl)cc2)CC1 (stereo not given) | 3.87% | 0.602% | 4.59% | 0.403% | 2.86% | 3.73% | 4.05% | 1.02% | -1.15% | 1.1% |
| CCOC(=O)CCC(=O)O[C@H]1[C@H](O[C@@H]2[C@@H](C)[C@H](O[C@H]3C[C@@](C)(OC)[C@@H](O)[C@H](C)O3)[C@@H](C)C(=O)O[C@H](CC)[C@@](C)(O)[C@H](O)[C@@H](C)C(=O)[C@H](C)C[C@@]2(C)O)O[C@H](C)C[C@@H]1N(C)C | -2.45% | -0.105% | 1.67% | -1.7% | -1.58% | -2.75% | 19.9% | -1.78% | -9.9% | 2.09% |
